Assay outcomes as filed in PubChem BioAssay.
KB-V1 MDR tox: KB-V1 MDR subline cytotoxicity; 3.4% of 400,000 active; Potency, µM (top dose mostly 46.1 µM), usual class: cytotoxic; KB-V1 MDR cells viability, CellTiter-Glo, 72 h; note: nearly all actives have a fitted effect of over 60% in size
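KB-V1, DMEM (no phenol red) + 10% FBS; cpd pin-transferred, titration series; 72 h, 37 degrees C; CellTiter-Glo, luminescence. Data normalized, curve-fit.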
ELG1 DNA repair: inhibitors of ELG1-dependent DNA repair in HEK293T cells | HEK293T ELG1-luciferase reporter, luminescence, 16 h; DNA damage induced by 5-fluorouridine | Potency, µM (top dose mostly 46.1 µM), hits mostly inhibitors | 2.3% of 330,000 active | AID 504467; note: nearly all actives have a fitted effect of over 55% in size
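5-Fluorouridine DNA damage + compound/DMSO, 2,000 cells/well, 16 h, 37 °C/5% CO2. ONE-Glo, 30 min RT, luminescence. Readout = decrease in reporter signal.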
MCF10A rereplic: DNA re-replication induction in MCF 10a cells; MCF 10A DNA re-replication, Hoechst nuclear intensity, 48 h; Potency, µM (highest dose often 46.1 µM), actives largely listed as activators; 2.9% of 350,000 active; note: nearly all actives have a fitted effect of over 50% in size
SW480 rereplic: DNA re-replication induction in SW480 cells. 1.8% of 340,000 active. Potency, µM (titrated, usually from 46.1 µM), usual class: activators. SW480 DNA re-replication, Hoechst DNA content imaging, 48 h; note: nearly all actives have a fitted effect of over 55% in size
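Image-based DNA-content assay: after two days of treatment, nuclei were labelled with the DNA dye Hoechst and imaged, and hits were compounds raising the count of nuclei showing high fluorescence intensity.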
KB-3-1 cytotox: KB-3-1 parental cell cytotoxicity; Potency, µM (doses to about 46.1 µM), actives largely listed as cytotoxic; KB-3-1 viability, CellTiter-Glo ATP luminescence, 72 h; 1.4% of 400,000 active; AID 1347075; note: nearly all actives have a fitted effect of over 60% in size
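Cytotoxicity in the drug-sensitive parental line KB-3-1 was scored as loss of CellTiter-Glo luminescence following 72 h incubation with compound. Values come from curve fitting of normalized concentration-response data.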
A number is an active result; ! = a repeat was not active. The list is not random: actives were taken first. Their share in the collection is about 8.1%. Calls come from the whole dose curve; as a rule, active = well fitted curve in the direction sought with a large enough effect; inconclusive = small, poorly fitted or top-dose-only effect, or another doubt; inactive = no such curve, though single readings can be large; an effect the other way counts as inactive or inconclusive.

`COCCCN=C1NN=C(c2cc(C)n(-c3ccccc3F)c2C)CS1` gave KB-V1 MDR tox inactive, ELG1 DNA repair inconclusive, MCF10A rereplic inconclusive, SW480 rereplic inconclusive and KB-3-1 cytotox 7.31µM.
Screening CCOc1ccccc1NC(=O)c1c(NC(=O)Cc2ccc(OC)cc2)sc2c1CCC2 returned KB-V1 MDR tox inactive and KB-3-1 cytotox inactive.
Cc1ccc(-c2nnn3c2nc(NCCc2ccc(S(N)(=O)=O)cc2)c2ccccc23)cc1 was read as KB-V1 MDR tox inactive, ELG1 DNA repair inconclusive, MCF10A rereplic inconclusive, SW480 rereplic inconclusive and KB-3-1 cytotox inactive.
`COc1ccc(Cn2c(SCC(=O)N3CCN(c4ccc(F)cc4)CC3)nc3ccccc32)cc1` gave KB-V1 MDR tox inactive and KB-3-1 cytotox inconclusive.
Cn1cc(C(c2ccccc2)c2ccc(Cl)s2)c2ccccc21 (stereo unspecified) was read as KB-V1 MDR tox inactive and KB-3-1 cytotox inactive.
Screening COc1ccc(Cn2nnnc2CN(Cc2cc3cccc(C)c3[nH]c2=O)C2CCCC2)cc1 returned KB-V1 MDR tox inactive, ELG1 DNA repair inconclusive, MCF10A rereplic inactive, SW480 rereplic inactive and KB-3-1 cytotox inactive.
Cc1cccc2c1-c1sc(C(=O)Nc3nccs3)cc1CO2 was read as KB-V1 MDR tox inactive, ELG1 DNA repair inconclusive, MCF10A rereplic 3.66µM, SW480 rereplic 7.31µM and KB-3-1 cytotox inactive.
Screening C[C@H]1CN([C@@H](C)CO)S(=O)(=O)c2ccc(-c3cncnc3)cc2O[C@H]1CN(C)C(=O)NC1CCCC1 returned KB-V1 MDR tox inactive and KB-3-1 cytotox inactive.
For O=C(CSc1nnc(Cc2cccs2)n1Cc1ccco1)Nc1cccc(Cl)c1 the results were KB-V1 MDR tox inconclusive, ELG1 DNA repair inconclusive, MCF10A rereplic 6.5µM, SW480 rereplic inactive and KB-3-1 cytotox inactive.
`NC(=O)NC(=O)COC(=O)/C=C/c1cccc(Br)c1` gave KB-V1 MDR tox inactive, ELG1 DNA repair inactive, MCF10A rereplic inactive, SW480 rereplic inactive and KB-3-1 cytotox inactive.
COc1ccc(N2CCN(C(=O)c3csc4ccccc34)CC2)cc1 was read as KB-V1 MDR tox 21µM, ELG1 DNA repair inactive, MCF10A rereplic inactive, SW480 rereplic inactive and KB-3-1 cytotox inactive.
For COc1ccc(OC)c(C2=NS(=O)(=O)N(C)C(C(=O)Nc3ccc(F)cc3F)=C2)c1 the results were KB-V1 MDR tox 13µM!, ELG1 DNA repair inactive, MCF10A rereplic inactive, SW480 rereplic inactive and KB-3-1 cytotox inactive.
CC(C)Nc1nc(Oc2ccc(Cl)cc2)cc(C(F)(F)F)n1 was read as KB-V1 MDR tox inactive, ELG1 DNA repair inactive, MCF10A rereplic 23µM, SW480 rereplic inactive and KB-3-1 cytotox inactive.
For CCN(CC)c1ccc(NC(=O)c2ccccc2)cc1S(=O)(=O)Nc1ccccc1OC the results were KB-V1 MDR tox 15µM, ELG1 DNA repair inconclusive, MCF10A rereplic inactive, SW480 rereplic inactive and KB-3-1 cytotox inactive.
COc1ccc(NS(=O)(=O)c2ccc(NC(=O)C(CCSC)NC(N)=O)cc2)cc1 (stereo unspecified) was read as KB-V1 MDR tox inactive, ELG1 DNA repair inactive, MCF10A rereplic inactive, SW480 rereplic inactive and KB-3-1 cytotox inactive.
For CC(C(=O)NC(=O)NC1CCCCC1)N1CCN(c2ccccn2)CC1 (stereo unspecified) the results were KB-V1 MDR tox inconclusive, ELG1 DNA repair inconclusive, MCF10A rereplic inactive, SW480 rereplic inactive and KB-3-1 cytotox inactive.
Screening CSc1ccccc1NC(=O)c1cc(-c2cccnc2)nc2ccc(Br)cc12 returned KB-V1 MDR tox inconclusive, ELG1 DNA repair 23.1µM, MCF10A rereplic 16.4µM, SW480 rereplic inactive and KB-3-1 cytotox inconclusive.
`CCOc1ccc(-c2cc(C(=O)Nc3cc(OC)c(OC)c(OC)c3)[nH]n2)c(C)c1` gave KB-V1 MDR tox inactive and KB-3-1 cytotox inactive.
Screening COc1ccc(Oc2ccc(/C=C/C(=O)c3ccc(O)cc3)cc2[N+](=O)[O-])cc1 returned KB-V1 MDR tox inconclusive, ELG1 DNA repair inconclusive, MCF10A rereplic 2.91µM, SW480 rereplic 7.31µM and KB-3-1 cytotox inactive.
CN(C)c1ccc(/C=C/c2ccnc3ccccc23)cc1C=O was read as KB-V1 MDR tox inactive and KB-3-1 cytotox inactive.
CC(C)(C)n1ncc2c(=O)n(CC(=O)c3ccccc3)cnc21 was read as KB-V1 MDR tox 15µM, ELG1 DNA repair inconclusive, MCF10A rereplic inactive, SW480 rereplic inactive and KB-3-1 cytotox inactive.
`O=C(OCC(=O)N1CCN(C(=O)c2ccco2)CC1)c1cc(-c2ccc(F)cc2)nc2ccccc12` gave KB-V1 MDR tox inactive, ELG1 DNA repair 23µM, MCF10A rereplic inactive, SW480 rereplic inactive and KB-3-1 cytotox inactive.
COc1cc(OC)cc(-c2cc3ccc(OC)cc3cn2)c1 was read as KB-V1 MDR tox inconclusive, ELG1 DNA repair inconclusive, MCF10A rereplic inactive, SW480 rereplic 15µM and KB-3-1 cytotox inactive.
O=C(N/N=C/c1c(F)c(F)c(F)c(F)c1F)c1cc(-c2ccccc2)nc2ccccc12 was read as KB-V1 MDR tox inactive, ELG1 DNA repair inactive, MCF10A rereplic inactive, SW480 rereplic inactive and KB-3-1 cytotox inactive.
Screening Cc1ccc(-c2cnc3c(c2)C(=O)N([C@H](C)CO)C[C@H](C)[C@@H](CN(C)Cc2ccccc2F)O3)cc1 returned KB-V1 MDR tox inactive and KB-3-1 cytotox inactive.
Screening CS(=O)(=O)N1CCCC(C(=O)NCCc2ccccc2)C1 (stereo unspecified) returned KB-V1 MDR tox inactive, ELG1 DNA repair inactive, MCF10A rereplic inconclusive, SW480 rereplic 16µM and KB-3-1 cytotox inactive.
Screening O=C(c1cc2ccccc2oc1=O)N(Cc1ccccc1)CC1CCCO1 (stereo unspecified) returned KB-V1 MDR tox inactive, ELG1 DNA repair inactive, MCF10A rereplic inactive, SW480 rereplic inactive and KB-3-1 cytotox inactive.
Screening CCNC(=O)C1(C)CCN(C(=O)c2ccccc2F)C1 (stereo unspecified) returned KB-V1 MDR tox inactive and KB-3-1 cytotox inactive.
CC(C)c1nnc(NC(=O)c2ccc3c(c2)OCO3)s1 was read as KB-V1 MDR tox inactive, ELG1 DNA repair inconclusive, MCF10A rereplic inactive, SW480 rereplic inactive and KB-3-1 cytotox inactive.
`CC(C)OC(=O)N(C)C[C@@H]1OCc2cn(nn2)CCCC(=O)N([C@@H](C)CO)C[C@H]1C` gave KB-V1 MDR tox inactive and KB-3-1 cytotox inconclusive.
For O=C(NCc1ccco1)C12CC3CC(C1)CC(C(=O)NCc1ccco1)(C3)C2 the results were KB-V1 MDR tox 21µM, ELG1 DNA repair inactive, MCF10A rereplic inactive, SW480 rereplic inactive and KB-3-1 cytotox inactive.
CC(=O)OC1c2c(ccc3ccc(=O)oc23)OC(C)(C)C1OC(=O)CC(C)C (stereo unspecified) was read as KB-V1 MDR tox 11.6µM, ELG1 DNA repair inactive, MCF10A rereplic inactive, SW480 rereplic inactive and KB-3-1 cytotox inactive.
For Cc1cccc(C#N)c1NC1=CC(=O)CC(C)(C)C1 the results were KB-V1 MDR tox inactive, ELG1 DNA repair inactive, MCF10A rereplic inactive, SW480 rereplic inactive and KB-3-1 cytotox inactive.
Screening COc1cc(C2CC(=O)Nc3c2c(=O)n(C)c2ncnn32)cc(OC)c1OC (stereo unspecified) returned KB-V1 MDR tox inactive and KB-3-1 cytotox inactive.
